Screening results deposited in PubChem by National Center for Advancing Translational Sciences (NCATS).
Only a selection was taken, and hits are over-represented in it overall.
Pf Dd2 inh: qHTS Primary assay for Inhibitors of Plasmodium falciparum Dd2 growth in vitro; P. falciparum Dd2 growth, SYBR Green, 72 h; Potency, µM (series often up to 28.9 µM), usual class: inhibitors; hit rate 4.3% among 120,000; AID 1347417, 2020; active means well fitted inhibition curve with a large enough effect; further: nearly all actives have a fitted effect of over 65% in size
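Readout: SYBR Green fluorescence, 485 nm excitation, 535 nm emission, after ~16 h lysis at 37C. Before that, Dd2-infected red cells (2.5% hematocrit) grew 72 h with compound, 29 uM top final concentration.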
Large screens that a line does not name were inactive.

Cc1ccc2nc(N(Cc3cccnc3)C(=O)CCS(=O)(=O)c3ccccc3)sc2c1	none
COc1ccc(C2C(C(=O)Nc3cccnc3)=C(C)Nc3nc(-c4ccccc4)nn32)cc1OC (stereo not drawn)	none
Cn1c(=O)c2cc(C(=O)NCCCN3CCN(c4ccc(F)cc4)CC3)sc2c2ccccc21	none
COC(=O)c1c(NC(=O)c2c(OC)cccc2OC)sc2c1CCCC2	none
O=c1[nH]c(C2CCCN(Cc3ccccc3)C2)nn1-c1ccc(Cl)cc1 (stereo not drawn)	none
CCN1C(=O)CN(C(=O)C2CCC2)CC12CCOCC2	none
O=C(c1ccccc1OCC1CCCN(Cc2cccs2)C1)N1CCCC1 (stereo not drawn)	none
COCCC1(CO)CCCN(C(=O)c2cc(C3CC3)[nH]n2)C1 (stereo not drawn)	none
CCc1ccccc1NC(=O)N1CCc2cc(OC)c(OC)cc2C1CC(=O)OC (stereo not drawn)	none
COCCn1c(SCC(=O)c2ccc(C)cc2C)nc2cc(C(=O)NC3CCCC3)ccc2c1=O	none
C=CCCC(CN1CCSCC1)Oc1ccc(C#N)cn1 (stereo not drawn)	none
COc1cc2c(cc1OC)C(COc1ccc3c(C)cc(=O)oc3c1)N(C(=O)c1ccc(Cl)cc1)CC2 (stereo not drawn)	Pf Dd2 inh 8.9µM
CC(C)CC1=NC2(CCN(C(=O)c3cccc(N(C)C)c3)CC2)C(=O)N1	none
COc1cc(=O)n2c(c1C(=O)Nc1cc(C)ccc1F)CCCC2	none
COc1ccc(-n2nc3n(c2=O)CCN([S+](=O)([O-])c2cccc(C(F)(F)F)c2)C3)cc1	none
Cc1ccc(/C=C/c2onc(C)c2S(=O)(=O)N2CCC(C(=O)Nc3ccc(Br)c(C)c3)CC2)cc1	none
CCC(=O)N1Cc2ccccc2CC2(CCCCN2Cc2ccccn2)C1 (stereo not drawn)	none
CN1CC(=O)N(C2CCNC2)Cc2c(NC3CCOC3)ncnc21 (stereo not drawn)	none
O=C(NCc1ccncc1)C1CCc2nc(N3CCN(C(=O)C4CCC4)CC3)sc2C1 (stereo not drawn)	none
COc1cccc(Cn2cc(C(=O)c3ccc(Cl)cc3)c(=O)c3ccccc32)c1	Pf Dd2 inh 14.1µM
CCN1CCN(c2cc(C)c3cc(NC(=O)/C=C/c4cccc(OC)c4OC)ccc3n2)CC1	Pf Dd2 inh 1.12µM
Fc1ccc(F)c(CN2CCC(Oc3ccccc3-c3nc(C4CCOCC4)no3)C2)c1 (stereo not drawn)	Pf Dd2 inh 4.47µM
COc1cccc(NC(=O)Cn2nc3n(c2=O)CCCCC3)c1	none
CC(C)(C)NC(=O)N1CCC2(CC1)C(=O)N(CC(=O)NCC1CCCO1)CN2c1ccccc1 (stereo not drawn)	none
O=C(NCCn1ccn2nc(-c3ccc(F)cc3)cc2c1=O)c1ccsc1	none
Cc1ccc(C(=O)N2CCc3sc(C(=O)NCc4ccc(C)o4)cc3C2)cc1	Pf Dd2 inh 11.2µM
COCc1nc(C2CCN(C(=O)Nc3ccc4c(c3)OCCO4)C2)no1 (stereo not drawn)	none
C#CCNC(=O)C1CCc2nnc(-c3ccc(Cl)nc3)n21 (stereo not drawn)	none
Cc1cc(N2CCN(CC3(O)CNCCOC3)CC2)n2ncnc2n1 (stereo not drawn)	none
COc1ccc(-c2cn3cc(C(=O)N4CCCC4)nc3c(=O)n2CC2CC2)c(F)c1	Pf Dd2 inh 8.91µM
O=C(C[C@@H]1CCNC[C@@H]1Cc1cc(-c2ccccc2)on1)N1CCOCC1	none
COCC(=O)N[C@@H]1CN(C(=O)NCc2ccccc2)CC[C@@H]1c1nc(C)no1	none
O=C(Cn1cccn1)N1CC(c2noc(C3CCCN3CC3CC3)n2)C1 (stereo not drawn)	none
Cc1cccc(NC(=O)Cn2ccn3nc4c(c3c2=O)CCCC4)c1C	none
O=C(Cc1cccc(F)c1)Nc1ccc(-c2nnc3n2CCCC3)cc1	none
CCOc1ccc(C(=O)c2cn(CC(=O)Nc3ccc4c(c3)OCCO4)c3ccc(OC)cc3c2=O)cc1	none
C[S+](=O)([O-])c1cccc(Nc2n[nH]c(C(O)c3ccccc3)n2)c1 (stereo not drawn)	none
COCc1noc([C@@H]2CC(F)(F)CN2C(=O)COc2ccccc2)n1	none
Cc1ccc(-c2ccccc2C=O)c(C)c1	none
O=C([C@@H]1C[C@H](F)CN1C(=O)c1ccccc1)N1CCCCC1	none
CCc1nc2c(c(-c3ccc(OC)cc3)n1)CCN(C(=O)c1ccc3c(c1)OCO3)CC2	none
O=C1NCCCCCN(CC2CCCCC2)[C@H]2CCC[C@@H]12	none
COc1ccc(-n2nc(C)c([C@@H]3C=C[C@@H](NC(=O)NC4CCCCC4)C3)c2C)cc1	Pf Dd2 inh 15.8µM
COCCNC(=O)CCCN1C(=O)COc2ccc(C(=O)COc3ccc(C(C)(C)C)cc3)cc21	none
CCC(C)Nc1ccc2nncn2n1 (stereo not drawn)	none
Cc1ccc(C(C)NC(=O)CN2C(=O)NC3(CCCCC3)C2=O)cc1 (stereo not drawn)	none
CC1=C[C@@H](CNC(=O)c2cccnc2)[C@H](C(C)C)C[C@H]1Cc1nc2ccc(F)cc2[nH]1	none
CCOCCN1C(=O)NC(c2ccccc2)C2=C1COC2=O (stereo not drawn)	none
Fc1ccc(OC2CN(Cc3ccc(C(F)(F)F)cc3)C2)cc1F	none
Cc1oc2ccn(Cc3cccc(F)c3)c(=O)c2c1C(=O)N(C)Cc1ccccc1	none
C[S+](=O)([O-])c1ccc(-c2nc(C(=O)N3CCN(c4ncccn4)CC3)n3ccncc23)cc1	Pf Dd2 inh 11µM
CCOc1ccccc1CN1CCN(c2ccnc(N)n2)CC1CCO (stereo not drawn)	none
CCCCN(C)CCCNC(=O)Cn1ncc2c3ccccc3n(Cc3ccccc3F)c2c1=O	Pf Dd2 inh 5.6µM
C=CCNC(=O)C(NC(=O)c1ccc2c(c1)OCO2)C1CCN(C(=O)c2ccc(OC)cc2)CC1 (stereo not drawn)	none
CCOc1ccc(C(=O)Nc2ccc3c(c2)CCC(=O)N3CC(C)C)cc1	none
Cc1nc(CN2CCN(C(=O)C(c3ccccc3F)N(C)C)CC2)cs1 (stereo not drawn)	none
O=C(c1ccco1)N1CCC(c2nc(C3CCOCC3)no2)CC1	none
Cc1noc(C)c1CC(=O)NCC1Cn2cccc2C(=O)N1C (stereo not drawn)	none
O=C(c1ccc2c(c1)N(Cc1c(F)cccc1Cl)C(=O)c1ccccc1S2)N1CCC2(CC1)OCCO2	Pf Dd2 inh 10µM
O=C1CN(Cc2ccc(-c3cccs3)cc2)CCN1c1ccc(Cl)nn1	none
COC(=O)c1ccc2c(c1)nc1n2[C@@H](CNC2CCOCC2)COC1	none
CS(=O)(=O)N1CCC(N2C(=O)C3(CCCCC3)C2c2ccncc2)CC1 (stereo not drawn)	none
COc1ccc(-c2cc(N3CCCC(NC(=O)c4ccoc4)C3)n[nH]2)cc1 (stereo not drawn)	none
CNC(=O)Nc1ccc(C2(C(=O)Nc3ccc4c(c3)CCC4)CCC2)cc1	none
CN(C)CCNC(=O)c1nc2nc(-c3ccccc3)c(Nc3ccc(F)cc3)cc2n1C	Pf Dd2 inh 7.08µM
Cc1cnn(CCC(=O)N2CCC3(CC2)CN(c2ccncn2)CC3CO)c1 (stereo not drawn)	none
OC1CCOC2(CCN(Cc3ccccc3OC(F)(F)F)CC2)C1 (stereo not drawn)	Pf Dd2 inh 5.62µM
CN1CCC(NC(=O)C2CCCN(S(C)(=O)=O)CCC(=O)NCC2)CC1 (stereo not drawn)	none
CC1=C[C@@H](CNS(C)(=O)=O)[C@H](C(C)C)C[C@H]1Cc1nnc(-c2cncn2C)o1	none
COc1ccccc1CNC(=O)c1ccc(-c2nc(CN3CCc4ccccc43)c(C)o2)cc1	Pf Dd2 inh 10µM
Cc1nc(-c2c3n(c(=O)n(CC(=O)Nc4cc(F)ccc4F)c2=O)CCCC3)no1	none
Cc1noc(-c2ccn3c(CNC(=O)c4cccc(Cl)c4)nnc3c2)n1	none
COc1cccc(-n2c(SCc3cccc(C)c3)nc3c([nH]c4ccccc43)c2=O)c1	Pf Dd2 inh 10µM
